These results are taken from PubChem BioAssay (NCATS).

Assay [1] concerns the target Lysosomal acid glucosylceramidase (Homo sapiens) (UniProt P04062). The assay can be described thus: Glucocerebrosidase-p2 (AID 348; in the data active = potency below about 10 µM; also: potency is read from the fitted curve at half-maximal effect). Particulars: purified GBA, blue fluorogenic substrate, 40 min. In short, it runs like this: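 Compounds titrated from 0.6 nM upwards against 0.2 nM enzyme in pH 5.9 citric acid/KH2PO4, taurocholate, tween-20; blue fluorogenic substrate 80 uM, 40 min room temperature, stopped and read Ex 365/Em 440 for AC50.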

A short description of assay [2]: AP1 Signaling Pathway (AID 357).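 Also: ME-180 reporter cells stimulated with EGF at its EC50 level; % is scaled to controls: 0 for no effect and ±100 for the full control effect.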 Particulars: ME-180 AP-1-bla reporter, EGF-induced, beta-lactamase ratio, 5 h; at 7.69 µM (top of the series) unless noted. The method, boiled down: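 Beta-lactamase reporter under AP-1 response element, ME-180 background. Stimulus: EC50 EGF. Compound exposure 5 h, 37 °C. Detection: CCF4, 2.5 h RT, 460/530 nm. Values: AC50 from titration.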

Assay [3] concerns the target Cytochrome P450 1A2 (Homo sapiens) (UniProt P05177). Put plainly: p450-cyp1a2 (AID 410; calls by dose curve; also: potency is read from the fitted curve at half-maximal effect;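 as to activity change, negative = inhibition: -100% = full effect of reference inhibitor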). The note with it: recombinant CYP1A2, luciferin-ME demethylation, luminescence; series mostly up to 11.4 µM. In short, it runs like this: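 Luminescent readout of luciferin formed from Luciferin-ME by human CYP1A2; data normalized against complete inhibition by 57 uM furafylline. Enzyme 20nM, substrate 100uM at Km, 100mM KPO4 buffer, 60 min reaction at room temperature.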

Assay [4] deals with Glucocorticoid receptor (Homo sapiens) (UniProt P04150). The assay can be described thus: GR-GFP Redistribution (AID 450;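 active = compounds whose dose series gives a full or clear partial fitted curve of increased nuclear translocation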; also: potency is read from the fitted curve at half-maximal effect). Particulars: U2OS GR-GFP nuclear translocation, laser cytometry, 2 h.
Chain of Glucocorticoid receptor (Homo sapiens) (P04150 whole entry, looked up, the tested form may be a part): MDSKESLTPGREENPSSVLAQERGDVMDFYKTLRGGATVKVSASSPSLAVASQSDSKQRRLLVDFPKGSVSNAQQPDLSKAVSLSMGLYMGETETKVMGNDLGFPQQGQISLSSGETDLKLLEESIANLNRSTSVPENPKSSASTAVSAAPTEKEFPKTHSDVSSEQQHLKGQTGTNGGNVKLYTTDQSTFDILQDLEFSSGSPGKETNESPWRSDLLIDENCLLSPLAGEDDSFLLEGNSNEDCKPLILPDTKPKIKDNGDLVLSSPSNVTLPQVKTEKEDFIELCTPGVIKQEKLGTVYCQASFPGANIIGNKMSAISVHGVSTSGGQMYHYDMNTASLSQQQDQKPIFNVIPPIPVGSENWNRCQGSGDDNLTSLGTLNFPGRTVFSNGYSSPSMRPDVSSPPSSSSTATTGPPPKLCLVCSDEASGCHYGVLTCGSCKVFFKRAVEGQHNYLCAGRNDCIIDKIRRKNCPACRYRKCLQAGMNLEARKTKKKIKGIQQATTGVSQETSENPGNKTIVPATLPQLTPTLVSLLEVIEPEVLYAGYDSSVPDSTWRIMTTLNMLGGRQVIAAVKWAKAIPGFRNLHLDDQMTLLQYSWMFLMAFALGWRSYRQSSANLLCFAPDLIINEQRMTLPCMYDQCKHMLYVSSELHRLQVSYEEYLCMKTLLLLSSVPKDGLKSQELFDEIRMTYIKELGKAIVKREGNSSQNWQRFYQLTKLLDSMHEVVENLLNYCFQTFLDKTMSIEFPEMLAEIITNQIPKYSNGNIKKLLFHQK
Assay [5] has the same target. Put plainly: GR-EFC Redistribution (AID 451; calls by dose curve; also: potency is read from the fitted curve at half-maximal effect). Particulars: CHO-K1 GR-EFC translocation, beta-gal luminescence, 2 h. In short, it runs like this: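 CHO-K1 cells stably expressing nuclear-localized β-gal enzyme acceptor and GR fused C-terminally to the enzyme donor fragment; ligand-driven nuclear translocation restores β-gal by complementation. Compounds titrated up to 46 uM final, 2 h at 37 °C; luminescence read.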

Assay [6] deals with Mitogen-activated protein kinase 10 (Mus musculus) (UniProt Q61831). Put plainly: JNK3 AlphaScreen Assay (AID 530).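 Also: kinase came from lysate of stimulated human HepG2 cells; signal reports phosphorylation of biotinylated GST-cJun 1-79 at Ser73 with 10 µM ATP; % is scaled to controls: 0 for no effect and ±100 for the full control effect.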 Particulars: JNK3 lysate, c-Jun phosphorylation; series mostly up to 11.4 µM. In short, it runs like this:
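Inhibitors reduce antibody binding to phosphorylated biotin-cJun, lowering AlphaScreen luminescence. Lysates from HepG2 cells pre-activated by IL-1beta plus TNF-alpha supplied JNK3; compounds were titrated.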

Assay [7] concerns the target Cytochrome P450 2C9 (Homo sapiens) (UniProt P11712). The assay can be described thus: qHTS Assay for Inhibitors and Substrates of Cytochrome P450 2C9 (AID 883; active = well fitted curve in the direction sought with a large enough effect; an effect the other way counts as inactive or inconclusive; also: nearly all actives have a fitted effect of over 60% in size; also: potency is read from the fitted curve at half-maximal effect). Particulars: recombinant CYP2C9, luciferin-H luminescence, 60 min; series mostly up to 11.4 µM. The method, boiled down:
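CYP2C9 deoxyluciferin hydroxylation, 37C, 60 min with NADPH regeneration; 10nM enzyme, 100uM Luciferin-H (KM). Glo detection reagent stopped reaction; luminescence normalized to sulphaphenazole (57uM) full inhibition.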

Assay [8] addresses Cytochrome P450 3A4 (Homo sapiens) (UniProt P08684). Put plainly: qHTS Assay for Activators of Cytochrome P450 3A4 (AID 885; active = well fitted curve in the direction sought with a large enough effect; an effect the other way counts as inactive or inconclusive; also: nearly all actives have a fitted effect of over 65% in size). The note with it: recombinant CYP3A4, Luciferin-PPXE luminescence, 60 min; series mostly up to 11.4 µM. In short, it runs like this:
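Quantitative HTS format: compounds preincubated with 20nM human CYP3A4 and Luciferin-PPXE substrate at KM, reaction started by NADPH regeneration, stopped after 60 min, luciferase luminescence read 20 min later.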
For orientation: Quantitative high-throughput screening tests each substance at several concentrations.

The target in assay [9] is Cytochrome P450 2D6 (Homo sapiens) (UniProt P10635). Put plainly: qHTS Assay for Inhibitors and Substrates of Cytochrome P450 2D6 (AID 891; active = well fitted curve in the direction sought with a large enough effect; an effect the other way counts as inactive or inconclusive; also: nearly all actives have a fitted effect of over 60% in size; also: potency is read from the fitted curve at half-maximal effect;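 as to activity change, negative = inhibition: luciferin methyl ether substrate demethylated by CYP2D6 with NADPH regeneration; % is scaled to controls: 0 for no effect and ±100 for the full control effect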). The note with it: recombinant CYP2D6, luciferin-ME EGE luminescence; series mostly up to 11.4 µM. In short, it runs like this:
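Human CYP2D6 (5 nM) with 30 uM Luciferin-ME EGE (at Km) in 100 mM KPO4, compound preincubated 10 min, then NADPH regeneration system for 60 min at room temperature. Luciferin read by luminescence; normalized to 1.43 uM quinidine.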

The target of assay [10] is Cytochrome P450 2C19 (Homo sapiens) (UniProt P33261). Put plainly: qHTS Assay for Inhibitors and Substrates of Cytochrome P450 2C19 (AID 899; active = well fitted curve in the direction sought with a large enough effect; an effect the other way counts as inactive or inconclusive; also: nearly all actives have a fitted effect of over 60% in size; also: potency is read from the fitted curve at half-maximal effect). Particulars: recombinant CYP2C19, luciferin-H EGE luminescence; series mostly up to 11.4 µM. The method, boiled down: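 In 50mM KPO4, the reaction held 5nM enzyme and KM-level (10uM) Luciferin-H EGE; it ran 60 min at 37C after NADPH regeneration and a 10 min compound preincubation. Luminescence values were scaled to 57uM ketoconazole as complete inhibition.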
Chain of Cytochrome P450 2C19 (Homo sapiens) (P33261 whole entry, looked up): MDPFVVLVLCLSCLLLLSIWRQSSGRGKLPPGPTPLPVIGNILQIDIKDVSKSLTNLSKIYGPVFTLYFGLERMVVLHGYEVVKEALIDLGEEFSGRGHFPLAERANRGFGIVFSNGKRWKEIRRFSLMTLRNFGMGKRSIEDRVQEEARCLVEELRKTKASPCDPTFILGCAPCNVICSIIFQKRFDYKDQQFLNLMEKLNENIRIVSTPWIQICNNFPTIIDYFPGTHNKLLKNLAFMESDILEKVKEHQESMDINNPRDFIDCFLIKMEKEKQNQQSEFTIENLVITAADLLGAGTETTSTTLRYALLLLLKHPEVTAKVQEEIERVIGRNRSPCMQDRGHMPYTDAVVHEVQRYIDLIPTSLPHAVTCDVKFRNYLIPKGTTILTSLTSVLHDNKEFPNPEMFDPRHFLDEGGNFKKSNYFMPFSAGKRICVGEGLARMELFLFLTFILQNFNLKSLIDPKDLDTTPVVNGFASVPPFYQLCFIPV

Assay [11] concerns the target 3',5'-cyclic-AMP phosphodiesterase 4B (Homo sapiens) (UniProt Q07343). Put plainly: qHTS Assay for Inhibitors of PDE-IV (AID 607; active = well fitted activation curve with a large enough effect in the main read-out, with a control signal flat, not every such curve was filed as active; also: % of control where 0% means no effect). The note with it: HEK293 ACTOne CNG channel cells, membrane potential fluorescence; series mostly up to 22.9 µM. In short, it runs like this:
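Live HEK293 cells with a modified cyclic nucleotide-gated (CNG) channel report intracellular cAMP via membrane-potential dye fluorescence (ex 535/em 590 nm). Endogenous PDE-IV was targeted. Compounds were tested at up to 22.9 uM final; RO 20-1724 100 uM served as control.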

In assay [12] the target is Cytochrome P450 3A4 (Homo sapiens) (UniProt P08684). Put plainly: qHTS Assay for Inhibitors and Substrates of Cytochrome P450 3A4 (AID 884; active = well fitted curve in the direction sought with a large enough effect; an effect the other way counts as inactive or inconclusive; also: nearly all actives have a fitted effect of over 50% in size; also: potency is read from the fitted curve at half-maximal effect). Particulars: recombinant CYP3A4, Luciferin-PPXE luminescence; series mostly up to 57.1 µM. The method, boiled down: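 20 nM human CYP3A4 with 25 uM Luciferin-PPXE (at KM) in 200 mM KPO4, preincubated 10 min with compound; NADPH regeneration started a 60 min RT reaction. Luciferin detected by luminescence, normalized to 57 uM ketoconazole as full inhibition.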
Chain of Cytochrome P450 3A4 (Homo sapiens) (P08684 whole entry, looked up): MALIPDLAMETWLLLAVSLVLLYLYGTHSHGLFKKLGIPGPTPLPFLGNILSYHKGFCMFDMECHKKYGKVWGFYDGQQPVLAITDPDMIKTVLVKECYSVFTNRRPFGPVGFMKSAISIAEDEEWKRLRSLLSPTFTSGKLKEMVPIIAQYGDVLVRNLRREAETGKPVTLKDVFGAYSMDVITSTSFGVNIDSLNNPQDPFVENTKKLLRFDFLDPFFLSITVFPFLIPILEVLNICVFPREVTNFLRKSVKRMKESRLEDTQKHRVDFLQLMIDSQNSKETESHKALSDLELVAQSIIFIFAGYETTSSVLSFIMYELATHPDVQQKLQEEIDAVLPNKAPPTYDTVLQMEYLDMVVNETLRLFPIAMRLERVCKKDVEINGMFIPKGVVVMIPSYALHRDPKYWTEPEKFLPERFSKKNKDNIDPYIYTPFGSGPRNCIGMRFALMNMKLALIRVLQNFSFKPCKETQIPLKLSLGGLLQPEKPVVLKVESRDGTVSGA

Assay [13] in a line: Stat Signaling Pathway (AID 446).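 Also: ME-180 cervical cancer cells given 40 pM IL-6 alongside compound; SIE-controlled beta-lactamase reporter measured as 460/530 nm FRET emission ratio; % is scaled to controls: 0 for no effect and ±100 for the full control effect.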 The note with it: ME-180 (cervical carcinoma) SIE beta-lactamase reporter, IL-6 stimulated, 5 h; at 7.69 µM (top of the series) unless noted. In short, it runs like this: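 IL-6/STAT signaling read in ME-180 cells via an SIE beta-lactamase reporter. Stimulus was 40 pM IL-6 (its AC50) for 5 hrs, so both activation and inhibition register.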

Values without a mark were called inactive. Records with an inconclusive call do not appear. Calls of active or inactive are those of the source. Unless noted, calls follow the shape of the dose curve; as a rule, active = well fitted curve in either direction with a large enough effect (not every such curve was filed as active); inconclusive = small, poorly fitted or top-dose-only effect, or another doubt; inactive = flat fitted curve, though single readings scatter.

Chain of Cytochrome P450 1A2 (Homo sapiens) (P05177 whole entry, looked up): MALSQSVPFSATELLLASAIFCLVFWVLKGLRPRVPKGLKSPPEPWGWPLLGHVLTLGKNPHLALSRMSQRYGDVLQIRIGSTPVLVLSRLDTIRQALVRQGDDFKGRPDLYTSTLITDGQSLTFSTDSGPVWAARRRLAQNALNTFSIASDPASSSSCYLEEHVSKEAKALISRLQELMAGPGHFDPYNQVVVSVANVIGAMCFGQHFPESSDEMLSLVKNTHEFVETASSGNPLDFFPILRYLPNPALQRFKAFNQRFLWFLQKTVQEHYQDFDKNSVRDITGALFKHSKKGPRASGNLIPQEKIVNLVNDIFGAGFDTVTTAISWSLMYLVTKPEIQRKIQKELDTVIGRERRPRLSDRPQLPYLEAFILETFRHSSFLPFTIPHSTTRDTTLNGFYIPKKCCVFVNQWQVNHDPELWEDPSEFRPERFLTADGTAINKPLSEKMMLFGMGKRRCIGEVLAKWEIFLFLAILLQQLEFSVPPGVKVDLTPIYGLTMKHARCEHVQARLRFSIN
Chain of Cytochrome P450 2C9 (Homo sapiens) (P11712 whole entry, looked up): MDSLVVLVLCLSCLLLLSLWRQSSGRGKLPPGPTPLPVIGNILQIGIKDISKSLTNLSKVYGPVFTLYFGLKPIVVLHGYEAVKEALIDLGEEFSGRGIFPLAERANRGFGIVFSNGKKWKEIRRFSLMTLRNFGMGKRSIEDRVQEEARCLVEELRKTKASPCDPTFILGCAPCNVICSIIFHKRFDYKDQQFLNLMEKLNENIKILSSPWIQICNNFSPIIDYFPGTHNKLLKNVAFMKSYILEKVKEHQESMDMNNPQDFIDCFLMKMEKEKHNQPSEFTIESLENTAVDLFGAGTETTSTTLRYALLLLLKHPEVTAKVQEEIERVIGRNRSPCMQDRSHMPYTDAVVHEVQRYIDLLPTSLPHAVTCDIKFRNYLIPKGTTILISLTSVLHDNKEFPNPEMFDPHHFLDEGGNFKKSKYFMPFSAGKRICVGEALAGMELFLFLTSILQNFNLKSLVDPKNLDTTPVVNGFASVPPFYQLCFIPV
Chain of 3',5'-cyclic-AMP phosphodiesterase 4B (Homo sapiens) (Q07343 whole entry, looked up): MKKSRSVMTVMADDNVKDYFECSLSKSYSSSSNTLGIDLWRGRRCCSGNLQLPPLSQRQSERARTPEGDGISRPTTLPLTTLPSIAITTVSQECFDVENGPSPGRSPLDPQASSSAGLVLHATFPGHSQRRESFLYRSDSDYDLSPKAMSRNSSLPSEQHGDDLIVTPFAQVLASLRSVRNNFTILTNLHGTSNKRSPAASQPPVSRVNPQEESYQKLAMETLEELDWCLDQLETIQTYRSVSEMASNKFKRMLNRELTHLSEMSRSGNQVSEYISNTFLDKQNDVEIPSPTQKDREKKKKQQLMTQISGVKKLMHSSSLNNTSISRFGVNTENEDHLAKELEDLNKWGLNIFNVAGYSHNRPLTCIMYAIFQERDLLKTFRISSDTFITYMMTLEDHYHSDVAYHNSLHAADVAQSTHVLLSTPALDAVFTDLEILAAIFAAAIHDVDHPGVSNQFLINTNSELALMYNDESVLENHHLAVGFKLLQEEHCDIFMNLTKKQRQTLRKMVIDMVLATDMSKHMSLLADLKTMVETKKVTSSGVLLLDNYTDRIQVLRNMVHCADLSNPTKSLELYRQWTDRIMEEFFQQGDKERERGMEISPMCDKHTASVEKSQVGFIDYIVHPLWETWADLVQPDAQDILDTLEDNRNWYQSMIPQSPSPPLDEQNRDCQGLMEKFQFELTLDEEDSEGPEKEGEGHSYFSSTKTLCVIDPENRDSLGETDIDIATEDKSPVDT
Chain of Cytochrome P450 2D6 (Homo sapiens) (P10635 whole entry, looked up): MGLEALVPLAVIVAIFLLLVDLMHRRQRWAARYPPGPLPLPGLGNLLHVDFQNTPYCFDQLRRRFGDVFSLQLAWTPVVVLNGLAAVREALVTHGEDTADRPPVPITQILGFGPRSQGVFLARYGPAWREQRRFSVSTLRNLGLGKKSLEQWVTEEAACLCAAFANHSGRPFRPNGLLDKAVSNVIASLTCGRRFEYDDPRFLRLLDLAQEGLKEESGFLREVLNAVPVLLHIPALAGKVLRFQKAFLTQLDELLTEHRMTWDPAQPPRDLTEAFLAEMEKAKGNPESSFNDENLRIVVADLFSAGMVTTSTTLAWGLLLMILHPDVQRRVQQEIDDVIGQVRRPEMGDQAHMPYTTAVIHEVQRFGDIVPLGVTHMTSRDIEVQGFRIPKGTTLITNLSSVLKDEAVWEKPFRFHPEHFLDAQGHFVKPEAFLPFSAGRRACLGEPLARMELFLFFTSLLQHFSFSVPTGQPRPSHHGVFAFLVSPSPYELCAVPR
Chain of Lysosomal acid glucosylceramidase (Homo sapiens) (P04062 whole entry, looked up): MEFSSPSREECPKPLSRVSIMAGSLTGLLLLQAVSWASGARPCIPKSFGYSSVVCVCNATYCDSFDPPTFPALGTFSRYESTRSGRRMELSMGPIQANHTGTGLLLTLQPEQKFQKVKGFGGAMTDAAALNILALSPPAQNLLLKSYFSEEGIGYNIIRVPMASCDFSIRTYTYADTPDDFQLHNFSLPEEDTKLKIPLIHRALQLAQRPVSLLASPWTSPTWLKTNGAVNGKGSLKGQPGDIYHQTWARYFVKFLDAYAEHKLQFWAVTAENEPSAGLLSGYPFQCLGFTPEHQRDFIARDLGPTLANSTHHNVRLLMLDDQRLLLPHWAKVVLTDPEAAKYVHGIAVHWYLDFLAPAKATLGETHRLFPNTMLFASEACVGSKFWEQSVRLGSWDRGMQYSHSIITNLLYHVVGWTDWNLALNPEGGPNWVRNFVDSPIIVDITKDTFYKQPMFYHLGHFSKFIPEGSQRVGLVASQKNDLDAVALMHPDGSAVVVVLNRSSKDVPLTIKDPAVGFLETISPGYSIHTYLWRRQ

In the case of `Cc1cc(O)c(-c2cc(O)c(C)cc2O)cc1O`, the Potency is more than 11.4 µM in assay [1]; 3.98 µM (active) in assay [3]; more than 46 µM in [4]; more than 9.22 µM in assay [5]; 1.26 µM (active) in assay [7]; 0.794 µM (active) in [10]. Moreover, the activity change, negative = inhibition in [2] was -22.9%. Further, the Potency result in assay [6], in [8] and in assay [9] was “inactive” each time.
With `CC(C)Cn1cnc2c(SCc3ccc(Cl)cc3Cl)nc(N)nc21`, the Potency in assay [1] was more than 11.4 µM; in assay [3] it was 1.26 µM (active); in assay [4], more than 46 µM; in assay [5], more than 9.22 µM; in [12], 3.98 µM (active); in assay [10] it was 2 µM (active). In addition, the activity change, negative = inhibition in assay [2] was -27.8%. Also, the Potency entry in [6], in [11] and in [8] was “inactive” each time.
`Clc1ccc(Cl)c(SCCCN2CCNCC2)c1`: the Potency in [1] is more than 11.4 µM; in [3], 0.501 µM (active); in assay [4] it was more than 46 µM; in assay [5], more than 9.22 µM; in [9], 2.51 µM (active). The activity change, negative = inhibition in assay [2] was 3.23%. Besides, the Potency result in assay [6] and in assay [11] was “inactive” in each case.
In the case of `OC[C@@H]1O[C@@H](n2cnc3c(SCc4ccccc4)ncnc32)[C@@H](O)[C@H]1O`, the Potency in assay [1] is more than 11.4 µM; in assay [4], more than 46 µM; in assay [5], more than 9.22 µM. The activity change, negative = inhibition was 3.13% in assay [2] and -17.2% [at 2.29 µM] in assay [3]. Further, the Potency entry in [6] and in [11] was “inactive” in each case.
`c1ccc(CNCCN2CCNCC2)nc1`: the Potency in assay [1] is more than 11.4 µM; in assay [4], more than 46 µM; in assay [5] it was more than 9.22 µM. In addition, the figures for the activity change, negative = inhibition in assay [2] and in assay [12] were 4.86% and -5.12% [at 11.4 µM], respectively. Besides, the Potency result in assay [3], in assay [6], in assay [11], in assay [7], in assay [9] and in assay [10] was “inactive” in each case.
`Clc1ccc2c(NC3CCC(N4CCCCC4)CC3)ccnc2c1` (configuration not stated): the Potency was more than 11.4 µM in assay [1], more than 46 µM in assay [4] and more than 9.22 µM in assay [5]. Besides, the results for the activity change, negative = inhibition in assay [2] and in [3] were -12.3% and -15.7% [at 2.29 µM], respectively. Also, in assay [13], the activity, negative = inhibition was 3.71%. In addition, the Potency entry in assay [11] and in assay [10] was “inactive” each time.
For the compound `Cc1cc(=Nc2ccc3c(c2)c(N)cc(C)[n+]3C)nc(N)n1C`, the Potency in [1] was more than 11.4 µM; in [4], more than 46 µM; in [5], more than 9.22 µM. The activity change, negative = inhibition in assay [2] is -3.85%; in assay [3], -5.3% [at 2.29 µM]. Besides, the Potency result in assay [6] and in assay [11] was “inactive” in each case.
As for `OC1CC2CC[C@H](C1)N2CCCN1c2ccccc2Sc2ccc(Cl)cc21` (some centres not stated), the Potency was more than 11.4 µM in assay [1], more than 46 µM in [4], more than 9.22 µM in [5] and 0.0631 µM (active) in assay [9]. The activity change, negative = inhibition in assay [2] is 18.1%. Besides, the Potency result in assay [3], in assay [6] and in [11] was “inactive” in each case.
`CSc1cccc(NC(=O)OC2CCCCCCCCCCC2)c1`: the Potency in assay [1] was more than 11.4 µM; in [3] it was 5.01 µM (active); in assay [4], more than 46 µM; in assay [5] it was more than 9.22 µM. The activity change, negative = inhibition in [2] was 8.21%. In addition, the Potency result in assay [6], in [11] and in assay [8] was “inactive” in each case.
In the case of `CCCC1c2c(ccc3ccccc23)Oc2ccc3ccccc3c21`, the Potency in [1] is more than 11.4 µM; in assay [3], 0.631 µM (active); in assay [4] it was more than 46 µM; in [5] it was more than 9.22 µM; in [10], 0.631 µM (active). Further, the activity change, negative = inhibition in [2] is 11%. In assay [13], the activity, negative = inhibition is 10.6%. Moreover, the Potency result in assay [6] and in assay [11] was “inactive” each time.
Turning to `COc1ccc2ccccc2c1/C=C\C(=O)c1ccccc1`, the Potency is more than 11.4 µM in assay [1]; 3.16 µM (active) in [3]; more than 46 µM in assay [4]; more than 9.22 µM in assay [5]; 1.26 µM (active) in [7]; 0.316 µM (active) in assay [10]. In addition, the activity change, negative = inhibition in assay [2] was -15.4%. Also, the Potency result in [6], in assay [11] and in assay [8] was “inactive” each time.
In the case of `Cc1ccc(C2=C(Cl)C(=O)C(c3ccc(C)cc3)=C(Cl)C2=O)cc1`, the Potency in [1] is more than 11.4 µM; in [4], more than 46 µM; in assay [5], more than 9.22 µM; in assay [7] it was 1.58 µM (active). Also, the results for the activity change, negative = inhibition in assay [2] and in assay [3] were 4.65% and -16.9% [at 2.29 µM], respectively. The activity, negative = inhibition in [13] is -13.6%. In assay [6], the Potency entry was “inactive”.
For the compound `CN(C)c1ccc(-c2nc(Nc3ccncc3)c3ccccc3n2)cc1`, the Potency in [1] was 3.67 µM (active); in assay [3], 0.501 µM (active); in [4], more than 46 µM; in [5], more than 46 µM; in assay [12], 7.94 µM (active). Also, the activity change, negative = inhibition in assay [2] is -10.7%. The activity, negative = inhibition in assay [13] was -28.2%. Moreover, the Potency entry in assay [11] and in assay [8] was “inactive” in each case.
As to `O=C=Nc1ccc(Cc2ccc(N=C=O)cc2)cc1` (tested in a mixture with another compound), the Potency was more than 11.4 µM in [1] and 5.01 µM (active) in [3]. The activity change, negative = inhibition in assay [2] was -8.4%. The activity, negative = inhibition in assay [13] was -1.09%. Besides, the Potency result in [6] and in assay [11] was “inactive” each time.
On to `O=C(c1cc(C(F)(F)F)cc(C(F)(F)F)c1)N1CCC[C@@]2(CCN(Cc3ccccc3)C2)C1`, for which the Potency is more than 11.4 µM in [1], 25.1 µM (active) in assay [3], more than 46 µM in assay [5] and 5.01 µM (active) in assay [12]. The activity change, negative = inhibition in assay [2] is 2.92%. In addition, in assay [13], the activity, negative = inhibition was 7.65%. The Potency entry in assay [6], in assay [11] and in assay [8] was “inactive” each time.
Take `COc1ccc(C(=O)CCN(C)C)c2ccccc12`: the Potency in assay [1] is more than 11.4 µM; in [3], 1.58 µM (active); in assay [4], more than 46 µM; in assay [5], more than 9.22 µM; in [7], 3.98 µM (active). Moreover, the activity change, negative = inhibition in assay [2] is -15.5%. Besides, the Potency result in assay [6], in assay [11] and in [8] was “inactive” each time.
